Experimental findings from PubChem BioAssay (NCI) are described below.

The panel holds about 83,000 compounds, 20% with a hit somewhere; the sample as a whole holds those more often.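 Cells were grown in 96-well plates and exposed to the test compound at a single concentration for 48 hours; results are reported as percent growth, with values below 10 considered active.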 Unmarked numbers belong to inactive results. Active and inactive are the calls of the source.

The subject of the experiment is MOLT-4 leukemia. Description: NCI-60 one-dose screen, 48 h (100 = growth as untreated, 0 = no growth, -100 = all killed). The following applies: 10 µM unless noted.
Regarding `O=C(O)C(O)C(O)C(=O)O.[NH-]C1CCCCC1[NH-].[Pt+2]` (centres undefined), the growth was 105%.

Consider `Cc1ccc(Nc2c(C(N)=O)cnc3ccc(-c4csc(N)n4)cc23)cc1`, for which the growth was 95.3%.

For the compound `Cl/C(=N\Nc1ccccc1)c1ccccc1`, the growth was 80.1%.

On to `COc1cc(-c2c3sc(=O)[nH]c3nc3c2c(=O)[nH]n3C(C)C)cc2c1OCO2`, for which the growth was 104%.

For `CC(C)(C)n1cc(-c2ccnc(NCCNS(=O)(=O)c3ccccc3)c2)c(-c2cccc(O)c2)n1`, the growth was 38.2%.

Turning to `COC(=O)C12C3C(=O)N(c4ccc(OC)cc4)C(=O)C3C(c3cn(-c4ccccc4)nc3C)N1[C@H](c1cn(-c3ccccc3)nc1C)[C@@H]1C(=O)N(c3ccc(OC)cc3)C(=O)[C@@H]12` (some centres undefined), the growth was 81.8%.

Consider `CC/C(Cc1ccccc1)=C(/c1ccc(O)cc1)c1ccc(OCCN2CCCC2)cc1`, for which the growth was -22.7% (active).

Consider `O=C(NC(Cc1ccccc1)C(=O)CCl)OCc1ccccc1` (centres undefined), for which the growth was 12.2%.

Consider `CCCCCC(=O)N(CCCC)CCCC`, for which the growth is 105%.

Take `COc1cccc(/C=C2/C(=O)N(Cc3ccco3)SC2=S)c1OC`: the growth is 92.1%.

Take `COc1ccc(-c2cc(/C=C3\C(=O)Nc4ccc(Cl)cc43)[nH]n2)cc1`: the growth was 25.1%.

For `CCOC(=O)C(C#N)C1CCCCC1` (centres undefined), the growth was 79.3%.

With `CC(C)[C@H]1COC(=O)N1[C@@H]1C(=O)N([C@@H](CCC(=O)N2CCN(C3CCCC3)CC2)C(=O)N[C@@H]2CCCc3ccccc32)[C@@H]1/C=C/c1cccc(Br)c1`, the growth was 17.9%.

Regarding `Nc1ccc(N2CCOCC2)cc1`, the growth was 118%.

Turning to `COc1cccc(/C=C\C(=O)c2ccccc2)c1`, the growth is 28.8%.

For `NS(=O)(=O)c1ccc(-n2ncc3c(=O)[nH]c(CN4CCN(c5cc6c(cc5F)c(=O)c(C(=O)O)cn6C5CC5)CC4)nc32)cc1`, the growth was 97%.

Regarding `COc1cc(C2CC(=O)Nc3c2c(C)nn3-c2nc3ccccc3[nH]2)cc(OC)c1OC` (centres undefined), the growth is -42.5% (active).

Take `CN1CCCCC1CCN1c2ccccc2Sc2ccc(Br)cc21` (centres undefined): the growth was 30.3%.

As to `Cc1ccc(C2CC3c4ccccc4C2C2CCCCN32)cc1` (centres undefined), the growth was 94.8%.

For `CCOC(=O)CC(C)=N`, the growth is 106%.

Take `N=S(=O)(NC(=O)c1ccc(Cl)cc1Cl)c1ccc(Br)s1` (centres undefined): the growth was 98.5%.

Regarding `COc1ccc(CN(c2ccc(C)cc2)C2OC(=O)c3ccccc32)cc1OC` (centres undefined), the growth is 98.6%.

For the compound `c1c2c(cc3c1OCO3)Cc1cc3c(cc1Cc1cc4c(cc1C2)OCO4)OCO3`, the growth was 116%.

Consider `CCCCCCCCCCCCS(=O)CC(C)O` (centres undefined), for which the growth is 96.7%.

`CC1(C)CC(C(=O)OCCCCCCCCCCC[P+](c2ccccc2)(c2ccccc2)c2ccccc2)C(C)(C)N1O` (centres undefined): the growth is -56.9% (active).

For `COc1ccc(/C(=C/c2ccc3ccccc3c2)c2nn[nH]n2)cc1OC`, the growth was 37.8%.

`Cc1cccc(NC(=O)c2sc3nc4c(cc3c2N)C(=O)CCC4)c1`: the growth is 51.1%.

`O=[N+]([O-])c1cccc(C2CC(c3ccccc3)=Nc3ccccc3S2)c1` (centres undefined): the growth was 64.2%.

`CCOC(=O)/C=C/c1ccc(C(=O)OCC)[nH]1`: the growth was 75.8%.

Turning to `CS(CCCCN=C=S)=NC(=O)c1c(F)c(F)c(F)c(F)c1F` (centres undefined), the growth was 66.2%.

Turning to `COC1C/C(=N\O)C2OC(c3ccccc3)OCC2O1` (centres undefined), the growth is 97.6%.

Consider `Cc1cc(Nc2nc(N3CCN(C)CC3)nc3ccccc23)n[nH]1`, for which the growth is 69.9%.

As for `O=C1Nc2ccccc2/C1=C/C(=N/c1nnc(-c2ccccc2)s1)c1ccccc1`, the growth was -24.2% (active).

For `COc1ccc(N(Cc2cc(OC)c(OC)c(OC)c2)C2OC(=O)c3ccccc32)cc1` (centres undefined), the growth was 19.2%.

Turning to `Cc1csc2ccc(Cl)cc12`, the growth is 112%.

For the compound `O=C1Nc2ccccc2/C1=C/C(=N/c1nnc(-c2ccc(Cl)cc2)s1)c1ccccc1`, the growth is -26.4% (active).

In the case of `CC(=O)OCC1OC(OC2=C(CC=C(Cl)Cl)C(=O)c3ccccc3C2=O)C(OC(C)=O)C(OC(C)=O)C1OC(C)=O` (centres undefined), the growth is -21.1% (active).

Turning to `O=C(/C=C/c1ccc(B(O)O)cc1)/C=C/c1ccc(B(O)O)cc1`, the growth was 51%.

For `Cc1cc2cc3cc(C)c(N(C)C)cc3[n+](C)c2cc1N(C)C`, the growth was 33.9%.
